Measured values taken from PubChem BioAssay (Tox21).
Records with an inconclusive call do not appear. Activity calls are given as the source filed them. Calls follow the shape of the dose curve; as a rule, active = well fitted cell-killing curve with a large enough effect in the repeat runs; inconclusive = weak or mixed curves, or effect the other way; inactive = flat fitted curve, though single readings scatter.

Experiment: qHTS assay to identify small molecule antagonists of the retinoid acid receptor (RAR) signaling pathway - cell viability counter screen (AID 1159551); also: nearly all actives have a fitted effect of over 35% in size
Conditions: C3RL4 cells viability, ATP luminescence (CellTiter-Glo), 6 h; series mostly up to 92.4 µM
Excerpt: U.S. Tox21 Program National Center for Advancing Translational Sciences [NCATS] NIH Chemical Genomics Center [NCGC] U.S. Environmental Protection Agency [EPA] National Institutes of Environmental Health Sciences [NIEHS] National Toxicology Program [NTP] U.S. Food and Drug Administration [FDA] Tox21 Assay Overview: All-trans Retinoic acid (atRA) is the potent natural metabolite of retinol and plays an important role in normal embryonic development and maintenance of cellular phenotype in adult animals. atRA is the activating ligand for the retinoic acid receptors (RARs) which form heterodimers with retinoid X receptors (RXRs) on the retinoic acid response element (RARE). Through activation of the RAR/RXRs nuclear receptors, atRA regulates the transcription of a large number of protein-coding genes and regulatory RNAs. Intracellular levels of atRA are controlled by the retinol signaling pathway (RSP) that regulates the biosynthesis and catabolism of atRA to maintain physiological levels. Chemicals that interfere with the RSP can cause abnormal intracellular levels of atRA and therefore are potential developmental toxicants. To assess compounds for the potential adverse effect on embryonic development through interfering with retinol signaling, a cell-based RARE luciferase reporter gene assay was used. C3RL4 cell line (OARSA/CFSAN/FDA, Laurel, MD) was used to screen Tox21 10K compound library for identifying inhibitors of the RSP. Also cytotoxicity was assessed by determining the viability of cells based on the quantitation of ATP.
Tox21 Assay Protocol Summary: C3RL4 cells were seeded at 1,000/well in 4 uL of assay medium into white solid 1,536-well tissue culture plates (Greiner Bio-One North America Inc. Monroe, NC) using a Multidrop Combi (Thermo Scientific, Waltham, MA) dispenser. After incubation at 37 C and 5% CO2 for an overnight, 23 nL of compounds dissolved in DMSO, positive control or DMSO only were transferred by a Pintool station (Kalypsys, San Diego, CA). One ul of 1 uM (final concentration) of Retinol was added right after the compound addition by using a Flying Reagent Dispenser (FRD) (Aurora Discovery, San Diego, CA). After 6 hr incubation at 37 C and 5% CO2, 5 uL of CellTiter-Glo reagent (Promega Corporation, Madison, WI) was added to each assay plate using an FRD. Luminescence was quantified on a ViewLux plate reader (PerkinElmer, Waltham, MA) after 30 min incubation at room temperature.
% is scaled to controls: 0 for no effect and ±100 for the full control effect.

Structure (SMILES) | outcome | activity change, negative = cytotoxicity
CCCCc1ccc(N)cc1 | inactive | 
CCC(=O)/C=C/c1ccc(OC)cc1 | inactive | 
c1ccc2cnncc2c1 | inactive | 
C=CC(=O)N1CCOCC1 | inactive | 
CCCCCCCCC=O | inactive | 
CC(CCO)CCCC(C)(C)O (stereo not given) | inactive | 
O=C(O)/C=C/c1ccc(/C=C/C(=O)O)cc1 | inactive | 
C#CC(C)(O)CC(C)C (stereo not given) | inactive | 
CCCc1ccccc1O | inactive | 
Cc1ccccc1C(=O)O | inactive | 
Cc1ncc(CSSCc2cnc(C)c(O)c2CO)c(CO)c1O | inactive | 
CC1(C)SC(C)(C)SC(C)(C)S1 | inactive | 
CCCCCN(CCCCC)C(=O)C(CCC(=O)O)NC(=O)c1ccc(Cl)c(Cl)c1 (stereo not given) | inactive | 
NCCNC(=O)c1ccc(Cl)cn1 | inactive | 
O=C(O)c1ccccc1S | inactive | 
C[N+](C)(C)CC[N+]1(C)Cc2c(Cl)c(Cl)c(Cl)c(Cl)c2C1 | inactive | 
COC(=O)CCCCCCCCC(=O)OC | inactive | 
CCCc1ccc(N)cc1 | inactive | 
NCC[C@H](O)C(=O)N[C@@H]1C[C@H](N)[C@@H](O[C@H]2O[C@H](CN)[C@@H](O)[C@H](O)[C@H]2O)[C@H](O)[C@H]1O[C@H]1O[C@H](CO)[C@@H](O)[C@H](N)[C@H]1O |  | 2.52% [at 0.349 µM] (inactive)
NS(=O)(=O)c1cc2c(cc1C(F)(F)F)NC(Cc1ccccc1)NS2(=O)=O (stereo not given) | inactive | 

Structure (SMILES) | outcome | activity change, negative = cytotoxicity
CCCCN(CCO)CCO | inactive | 
CC(C)[N+](C)(C)CC(O)COc1cccc2ccccc12 (stereo not given) | inactive | 
CCCCCCCCN(C)CCCCCCCC | inactive | 
CC1=CC(=O)CCC1 | inactive | 
COc1ccc(NC(C)=O)cc1 | inactive | 
CC(=O)c1ccc(C)cc1 | inactive | 
Nc1cc(N)cc(C(=O)O)c1 | inactive | 
N[C@@H](CS)C(=O)O | inactive | 
CCOC(=O)Cn1c(=O)sc2cccc(Cl)c21 | inactive | 
CCCCCCCCCCCCI | inactive | 
Cn1cnc2c(=O)[nH]c(N)nc21 | inactive | 
O=S(=O)(c1cccc2cnccc12)N1CCCNCC1 | inactive | 
Cc1c(F)cc2c(=O)c(C(=O)O)cn3c2c1CCC3C (stereo not given) | inactive | 
CC(=O)NC(Cc1ccccc1)C(=O)O (stereo not given) | inactive | 
Oc1ccc2c(c1)OC[C@@H](N1CCC(O)(c3ccc(F)cc3)CC1)[C@H]2O | inactive | 
Cn1ccc2cc3c(cc21)CCN3C(=O)Nc1cccnc1 |  | -1.31% [at 19 µM] (inactive)
Cc1onc(-c2ccccc2)c1-c1ccc(S(N)(=O)=O)cc1 | inactive | 
CC(C)c1ccc2oc3nc(N)c(C(=O)O)cc3c(=O)c2c1 | inactive | 
C=C(C)C(=O)NCCC[N+](C)(C)C | inactive | 
CC1=CCC2C(C1)C2(C)C (stereo not given) | inactive | 
